Values joined by “and” are separate entries in the source; they are usually repeats but may differ in a detail not shown here. Equal values may be shown once. Hit rate of the full screen: of about 5,500 compounds, about 2,000 (36%) were called active. Not shown: some 18% with an inconclusive outcome. Cut-off read from the data, not from the text of the source: active = normalized growth mostly below about 0.91 (no sharp cut-off); inconclusive = no clear call, values can overlap the other calls; inactive = mostly above about 0.92. Some of the results follow.
Assay: chemical genetic growth profiling, strain panel (AID 1159580);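 note: tested at 20 µM; growth read once vehicle control cultures reached saturation at 30 °C; 1 = growth at the plate median or of vehicle wells; lower values mean less growth of the strain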
Conditions: S. cerevisiae deletion strains, growth OD

Measured: normalized growth

C[C@@H]1C(=O)OC2[C@H](O)C34[C@@H]5OC(=O)[C@@]3(O[C@@H]3OC(=O)[C@H](O)[C@@]34[C@H](C(C)(C)C)[C@H]5O)[C@]21O (stereo partly drawn)
inactive: locus YAL013W, strain DEP1, stronger effect = lower value 0.998 | locus YAL021C, strain ccr4, stronger effect = lower value 0.952 | locus YAL026C, strain drs2, stronger effect = lower value 0.978 | locus YAL030W, strain snc1, stronger effect = lower value 0.973 | locus YBL061C, strain skt5, stronger effect = lower value 0.975 | locus YBR009C, strain hhf1, stronger effect = lower value 0.959 | locus YBR021W, strain FUR4, stronger effect = lower value 0.983 | locus YBR023C, strain chs3, stronger effect = lower value 0.986 | locus YBR171W, strain sec66, stronger effect = lower value 0.974 | locus YBR229C, strain ROT2, stronger effect = lower value 1 | locus YBR231C, strain swc5, stronger effect = lower value 0.976 | locus YBR279W, strain paf1, stronger effect = lower value 0.98 | locus YCL011C, strain gbp2, stronger effect = lower value 0.972 | locus YCL016C, strain dcc1, stronger effect = lower value 0.975 | locus YCL029C, strain bik1, stronger effect = lower value 1.02 | locus YCL061C, strain MRC1, stronger effect = lower value 0.96 | locus YCL069W, strain vba3, stronger effect = lower value 0.976 | locus YCR088W, strain abp1, stronger effect = lower value 0.983 | locus YDL005C, strain med2, stronger effect = lower value 0.964 | locus YDL035C, strain GPR1, stronger effect = lower value 1 | locus YDL040C, strain nat1, stronger effect = lower value 0.975 | locus YDL074C, strain BRE1, stronger effect = lower value 0.999 | locus YDL101C, strain DUN1, stronger effect = lower value 1.01 | locus YDL134C, strain PPH21, stronger effect = lower value 0.999 | locus YDL185W, strain tfp1, stronger effect = lower value 1.02 | locus YDL192W, strain arf1, stronger effect = lower value 1.01 | locus YDR001C, strain nth1, stronger effect = lower value 0.973 | locus YDR069C, strain doa4, stronger effect = lower value 0.983 | locus YDR101C, strain arx1, stronger effect = lower value 1.01 | locus YDR137W, strain rgp1, stronger effect = lower value 0.935 | locus YDR159W, strain sac3, stronger effect = lower value 0.946 | locus YDR162C, strain NBP2, stronger effect = lower value 0.987 | locus YDR195W, strain ref2 0.942 | locus YDR297W, strain sur2, stronger effect = lower value 0.97 | locus YDR318W, strain mcm21, stronger effect = lower value 1.01 | locus YDR334W, strain swr1, stronger effect = lower value 0.976 | locus YDR335W, strain msn5, stronger effect = lower value 0.965 | locus YDR388W, stronger effect = lower value 1.01 | locus YDR392W, strain spt3, stronger effect = lower value 0.949 | locus YDR502C, strain sam2, stronger effect = lower value 1.03 | locus YEL003W, strain gim4, stronger effect = lower value 0.961 | locus YEL037C, strain rad23, stronger effect = lower value 0.976 | locus YEL061C, strain CIN8 (second series), stronger effect = lower value 0.965 | locus YEL061C, strain CIN8, stronger effect = lower value 0.992 | locus YER015W, strain faa2, stronger effect = lower value 0.989 | locus YER016W, strain bim1, stronger effect = lower value 0.975 | locus YER110C, stronger effect = lower value 1.01 | locus YER111C, strain swi4, stronger effect = lower value 0.964 | locus YER155C, strain BEM2 (second series), stronger effect = lower value 1.02 | locus YER155C, strain BEM2, stronger effect = lower value 1 | locus YER167W, strain BCK2, stronger effect = lower value 0.996 | locus YFR010W, strain ubp6, stronger effect = lower value 0.985 | locus YGL078C, strain dbp3, stronger effect = lower value 1.01 | locus YGL086W, strain mad1, stronger effect = lower value 1.03 | locus YGL167C, strain pmr1, stronger effect = lower value 0.972 | locus YGL173C, strain kem1, stronger effect = lower value 0.953 | locus YGL227W, strain vid30, stronger effect = lower value 0.955 | locus YGL240W, strain doc1, stronger effect = lower value 0.981 | locus YGL248W, strain PDE1, stronger effect = lower value 1.01 | locus YGL253W, strain hxk2, stronger effect = lower value 0.974 | locus YGR078C, strain PAC10, stronger effect = lower value 1 | locus YGR135W, strain pre9, stronger effect = lower value 1.02 | locus YGR252W, strain gcn5, stronger effect = lower value 1.01 | locus YHR013C, strain ard1, stronger effect = lower value 0.957 | locus YHR027C, strain rpn1, stronger effect = lower value 0.987 | locus YHR030C, strain SLT2, stronger effect = lower value 1 and 1.05 | locus YHR079C, strain IRE1 (second series), stronger effect = lower value 1.02 | locus YHR079C, strain IRE1, stronger effect = lower value 1.03 | locus YHR094C, strain hxt1, stronger effect = lower value 1.01 | locus YHR129C, strain ARP1, stronger effect = lower value 1 | locus YHR142W, strain chs7, stronger effect = lower value 0.956 | locus YHR200W, strain rpn10, stronger effect = lower value 1.01 | locus YIL066C, strain RNR3, stronger effect = lower value 1 | locus YIL073C, strain SPO22, stronger effect = lower value 1.06 | locus YIL125W, strain kgd1, stronger effect = lower value 1.01 | locus YIR030C, strain dcg1, stronger effect = lower value 1.02 | locus YJL092W, strain hpr5, stronger effect = lower value 0.975 | locus YJL095W, strain BCK1 (second series), stronger effect = lower value 0.955 | locus YJL095W, strain BCK1, stronger effect = lower value 0.992 and 1.03 | locus YJL115W, strain asf1, stronger effect = lower value 0.956 | locus YJL129C, strain trk1, stronger effect = lower value 0.974 | locus YJL134W, strain LCB3, stronger effect = lower value 1 | locus YJL154C, strain vps35, stronger effect = lower value 0.977 | locus YJL164C, strain tpk1, stronger effect = lower value 0.969 | locus YJL166W, strain qcr8, stronger effect = lower value 0.992 | locus YJL168C, strain set2, stronger effect = lower value 1.01 | locus YJL187C, strain SWE1 (second series), stronger effect = lower value 1.01 | locus YJR043C, strain POL32, stronger effect = lower value 0.994
